Measurements from the supplement of paper PMC11417369.
Over roughly 25,000 sequences, “ln(normalized median fluorescence intensity)” has its median near 6.7; the highest 2% begin near 10. For the sample, the highest values were picked, then their nearest neighbours and some sequences at random.

These sequences were tested on PfHDP1 homeodomain (GST-tagged) (assay: gcPBM binding intensity (ln(normalized median fluorescence intensity)); higher = stronger DNA binding).
Procedure, shortened: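 DNA-binding domains from P. falciparum, fused to GST and produced in E. coli, were put on an Agilent 4 × 180k double-stranded probe array for 1 h in 1× PBS holding 1% milk, 0.2 mg/ml BSA, 0.5% salmon testes DNA and 0.03% Triton X-100. Probes were primer-extended, 36 bp long and drawn from intergenic genomic regions, with negative controls included. After Alexa488 anti-GST antibody detection and a 488 nm scan, binding intensity was set as the highest Masliner-normalised natural-log median intensity across replicate spots of either probe orientation.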

| Sequence | gcPBM binding intensity (ln) |
| --- | --- |
| TATTACACATATTATGTGCACATATATAATCAATAT | 10.9 |
| TATGTCAATTTTCATACATGCGCATAATCTTTATTT [TGCATGCA_site807] | 7.53 |
| TGAACTCATAGGAAAACACACATATGTGTAATATAT [CACACA_site4267] | 7.27 |
| GTAATATCAATATAAAGTACACACTATAGTATGTAT [XGTACX_site4714] | 6.4 |
| CAGGTGCACTATATTACACACGCTTCTTTTTTTTTA [CACACA_site2069] | 11 |
| TATATATATATATATGTGCACTGAAAGAATTATACA [GTGCAC_site9586] | 9.76 |
| AATTATATTTAGTATATGCACACTTTATGTTTGTTA [CACACA_site2025] | 9.36 |
| ATTATATATAAACACACACACATGCATGCACATATA [CACACA_site4237] | 10.5 |
| ATATTGACAAATATTACACACATATATATATATATA [CACACA_site4079] | 9.39 |
| TATTTTTAACAGTGCACACATAACTTAATTATATGT [CACACA_site2194] | 9.55 |
| AACACTTTAATTTATGCACACATATGGAACAACAGC [CACACA_site8241] | 10.2 |
| ACATGTTTTATGTGCACACAAAGTTGTTATGAGGTT [CACACA_site4031] | 10.7 |
| ATAATATTATGTGTGAATATATCTTTAAAAAGGATA [GTGCAC_negctrl_site15] | 6.33 |
| GAGTATATTTATATTGCACACAATTTTTTTATTTTT [CACACA_site2644] | 10.5 |
| ATAGAAGGCAACTTGGTGCACAAAAAAAAAAATAAT | 10.5 |
| ATTATTTATTATTTCTGTACGTATAAAAATAACATT [XGTACX_site1671] | 6.67 |
| AGCATTTTTCATTTTGCACACATGTTTTATGTGTAT [CACACA_site3454] | 10.5 |
| AACATATAAAAATGTGCACACACACCCATATATATA [CACACA_site1525] | 10.7 |
| GTGAAATATGCAAACACACACGAGAAAAATGTATAT [CACACA_site7488] | 6.99 |
| AGGGAATATTTTTATGCATGTGCTTACACATTACAA [TGCATGCA_site830] | 6.83 |
| AGTGCATAATATTTATGTACGTATCACATATATTTT [XGTACX_site5166] | 10.7 |
| ATACATGTTTTATGTGCACACAAAGTTGTTATGAGG [CACACA_site4032] | 10.8 |
| TTTATGAAACAGTGCACACATAAAAATATATACATA [CACACA_site2992] | 10.1 |

| Sequence | gcPBM binding intensity (ln) |
| --- | --- |
| AGTAGGCATATTGGTTGTACAAAAAAATTATGCACC [XGTACX_site8925] | 10.6 |
| ATATATTTATATATTGCACACAAAAAAAAAAAAAAA [CACACA_site8468] | 10.5 |
| TCACTTTTTATTAAATGTACATGCTTTCATTTTCAT [XGTACX_site8139] | 6.78 |
| ATTTGTATTGTATATGCACACATAGAACACTTTTTT [CACACA_site9373] | 9.69 |
| ATATATAATTTTTACACACGCAATAAATATATATAT [CACACA_site4283] | 7.7 |
| TTCATATATAATTGTACACACAAAAACGACATTGTG [CACACA_site2074] | 7.05 |
| ATAACATTCTATGTTGCACACAAAGAGAAAAATTTA [CACACA_site9322] | 9.12 |
| ATACATCAAGGACACACACACACACCCACACCCACA [CACACA_site8013] | 6.71 |
| TATTTATTTTTTTGCACACATATTTTACATTTTAAT [CACACA_site3181] | 10.8 |
| TATATGTAGATTAAACGTACTTACAACGGAATTATC [XGTACX_site3036] | 6.67 |
| TTTATCTAAATATGTGTGCACTCGTTAATTTTTTTT | 10.8 |
| CATATAAAAATATATGCACACAAATAAAAAATTATA [CACACA_site9210] | 10 |
| TTCTTTATTATATGCACACGTACATATAATATATAT [CACACA_site2018] | 9.96 |
| TCTAGGAAAAATTATAGTACACAAAAATATATATAT [XGTACX_site4136] | 7.95 |
| TAAAGGTGAACAATACGTACATAAGAACTTATGAGG [XGTACX_site4216] | 6.43 |
| GAAAAAAGGAAATAAAGAAAAAAAAAAATGAAATAT [XGTACX_negctrl_site318] | 6.22 |
| AACGGGTAATGCACAAAAAAAAAAAAATAAAATAAA [TGCATGCA_negctrl_site474] | 10.9 |
| ATATTTATAAATTGCACACAAATAATAACATTCTAT [CACACA_site2357] | 10.4 |
| TATTTCATTAATGTCACTTTGAAAGAAATGAAAAAA [CACACA_negctrl_site1803] | 6.44 |
| ATATTTTACATATTTGCACACATATATTTATATACA [CACACA_site855] | 10.7 |
| ACTTTTTTGAACAACGTGCACGTATTCATAACAAAA | 10.6 |
| AAGTTTATTATATATAAATTATTATATATATATATA [CACACA_negctrl_site189] | 9.02 |
| GAAATAATAAATTAAAAATCGTTTATAACATTTAAC [CACACA_negctrl_site425] | 6.21 |

| Sequence | gcPBM binding intensity (ln) |
| --- | --- |
| ATTTATATATCGCCCACACACATGTGATTATTTATA [CACACA_site6905] | 7 |
| TAATATAATCTGAGTGCACACAAATAAATAAACATA [CACACA_site8032] | 11.2 |
| TTATAATATTAATGTGCACACAATTAAAATATTATA [CACACA_site2046] | 10.7 |
| AGGAAAATTATGAATGGTACAGAATATATTAGGAGA [XGTACX_site6282] | 7.46 |
| TATATTTTAATTTGAAGTACTAATATTTATTTATAT [XGTACX_site7458] | 6.14 |
| TATGTATATATATTAACACACAAAAAAAAAAAAAAA [CACACA_site1812] | 6.2 |
| TTATTTATTTTTATATGTACACAAAAAAAAAAAAAA [XGTACX_site1459] | 6.53 |
| CCATTTGATAATAATGCACACCACATATATTTATAT [CACACA_site9002] | 10.1 |
| CAAACAATTAAACAAACACACATATACATGTATATA [CACACA_site2060] | 6.54 |
| AAGGTATGATTAATCACACACATAAATATATATACA [CACACA_site2658] | 6.67 |
| AATTTAATATAATGCACACATAAAAAAAAAAAATTC [CACACA_site1504] | 10.6 |
| TTAAAGCTGACATATACACACATACATAAATTCATA [CACACA_site5377] | 6.75 |
| ATATGTACGCAAGGTGCACACTGGTGCATTAAAAAA [CACACA_site1801] | 11.5 |
| ATTTTGTGCGCACACACATGCAAAAAGAAATATGAT [TGCATGCA_site261] | 10.5 |
| GCTTATGCTCAATATTGTACTTTTTTTATTTATTCA [XGTACX_site8863] | 10.6 |
| ATAGTATATCAAAATTTGTAAATCATTCTCAATAAA [CACACA_negctrl_site430] | 5.94 |
| TATAATATAATATATGCACACAAATATGTATATATG [CACACA_site8664] | 9.95 |
| TTAAAAAACCTTAGATGTACAGTTATATATAAAATA [XGTACX_site6688] | 6.37 |
| TGCACAAAGTTATGCACACACCTAAAATTAATTTTT [CACACA_site7385] | 10.5 |
| AAATACATACATTAATGTACAAATAGAAACACTCTT [XGTACX_site1512] | 6.85 |
| ATAAAATATAAAAACGCACACAATTATAAGGGTGTA [CACACA_site177] | 6.96 |
| TTTTTCTTTATTAGCACACATAATATTATATATGTG [CACACA_site2629] | 7.1 |
| GTTGCACAATGTTACACACACAATATAGATCGTTAA [CACACA_site6717] | 9.91 |

| Sequence | gcPBM binding intensity (ln) |
| --- | --- |
| CACACGCACAGACACACACACACACGGATATAAATA [CACACA_site6301] | 7.76 |
| ATTTTAAATATTTGTGGTACCCCTTTTTTGTAACAA [XGTACX_site5590] | 6.71 |
| ATATATATATATATTGCACACATATAAATATATATA [CACACA_site8167] | 10.9 |
| AGTGAGAAATACATAATAATACATTATGTGCATATT [XGTACX_negctrl_site247] | 10.7 |
| ATATATTATGGGTGTGCACACAATATTTATATGTTC [CACACA_site2270] | 10.9 |
| AACTTTTTTATATGCACACATAAACAAGGATATATA [CACACA_site2874] | 10.3 |
| AATTATAATTAATAGAGTACTGAATATATATATATA [XGTACX_site8683] | 8.9 |
| TTCATATTATAGTGCACACAAAAATATATATATGGT [CACACA_site2855] | 10.4 |
| TTATGTTCATTATATGCACACATATATATAAATGTA [CACACA_site8947] | 9.74 |
| ATTATATATATTTATGCACACAAAATATATTATATA [CACACA_site9244] | 10.1 |
| TAAAATATATAAAACTGTACATTTTAAAGGCACAAC [XGTACX_site8342] | 7.1 |
| TTATAATAGTTAATATGTACATATTTAATAAATAAT [XGTACX_site3183] | 6.23 |
| TTTATTTATATAATTACACACATATATACACAAATG [CACACA_site8903] | 6.83 |
| AATATATTTGTGTATGTGCGCAGTGTGTAATTTATT [GTGCAC_site9765] | 7.92 |
| ATATATTTTTAGCACAGTACAATATAATTAAATATA [XGTACX_site6779] | 7.02 |
| TTATTATTCATATATTCACACATTAAAATTTTTCAA [CACACA_site4243] | 6.62 |
| ATAATATATTTTTGAACACACAATATAGATTTATAT [CACACA_site7857] | 6.35 |
| TATTATTTACTTATTGCACACATATAAAATATATTT [CACACA_site9017] | 10.2 |
| GTATGTTTGTTATGCACACAAATGCATCTTATTTCC [CACACA_site2690] | 10.8 |
| AAAAAATATAGATGCACACACAAAAAAACAAATTAA [CACACA_site6718] | 8.71 |
